Results filed as inconclusive are left out. Activity calls are given as the source filed them. The call rests on the fitted dose curve; in most records, active means well fitted curve in the direction sought with a large enough effect; inconclusive means small, poorly fitted or top-dose-only effect, or another doubt; inactive means no such curve, though single readings can be large; an effect the other way counts as inactive or inconclusive. Where a SMILES comes first, the peptide text is derived from it. [ ]: non-standard residue; d: D form. ξ: configuration not given here. ξPhe(βξ-Me) = CC(c1ccccc1)C(N)C(=O)O; GABA = NCCCC(=O)O
Experiments:
CRL-7250 = normal cell line; test: Cytotoxic Profiling of Annotated Libraries Using Quantitative High-Throughput Screening (AID 1296008); details: Five cell lines viability, CellTiter-Glo ATP luminescence, 48-72 h; max response: active compounds read low; further: nearly all actives have a fitted effect of over 60% in size; on max response: on the % scale 0 is the no-effect control and ±100 the full control effect
Outline: (§1)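 Cytotoxicity was measured as CellTiter-Glo ATP luminescence, read after 10 min at room temperature. Compound treatment of the cells lasted 48 or 72 hr at 37 degrees Celsius in a qHTS format.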

HEK293 = test: as above; details: Five cell lines viability, CellTiter-Glo ATP luminescence, 48-72 h; max response: active compounds read low
Outline: as §1

HaCat [1] = test: as above; details: Five cell lines viability, CellTiter-Glo ATP luminescence, 48-72 h; max response: active compounds read low
Outline: as §1

KB-3-1 = test: as above; details: Five cell lines viability, CellTiter-Glo ATP luminescence, 48-72 h; max response: active compounds read low
Outline: as §1

NIH3T3 = test: as above; details: Five cell lines viability, CellTiter-Glo ATP luminescence, 48-72 h; max response: active compounds read low
Outline: as §1

HACAT [2] = test: qHTS assay to identify novel small-molecules to repurpose for Merkel cell carcinoma treatment (AID 1296009); details: MCC and control cell lines, CellTiter-Glo viability, 72 h; at 44.8 µM (top of the series) unless noted; further: nearly all actives have a fitted effect of over 60% in size
Outline: (§2)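 Cell viability measured by CellTiter-Glo following 72 hr compound treatment at 37 degree celsius, with NPC and MIPE libraries tested in 8- and 11-point concentration series.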

HEK293T = test: as above; details: MCC and control cell lines, CellTiter-Glo viability, 72 h; series mostly up to 44.8 µM
Outline: as §2

C33A = test: Primary qHTS to identify gynecologic anti-cancer compounds using libraries of approved drugs and bioactive compounds (AID 1345084); details: Gynecologic cancer cell panel viability, ATPlite luminescence, 48 h; series mostly up to 57.5 µM; further: on the % scale 0 is the no-effect control and ±100 the full control effect; nearly all actives have a fitted effect of over 55% in size
Outline: (§3)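 Cells, 1,000 per well, were allowed to settle for 16 h at 37 C before compound addition. Five concentrations were tested for 48 h, and viability was read by ATPlite luminescence after 15 min at room temperature.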

CAOV3 = test: as above; details: Gynecologic cancer cell panel viability, ATPlite luminescence, 48 h; series mostly up to 57.5 µM
Outline: as §3

CASKI = test: as above; details: Gynecologic cancer cell panel viability, ATPlite luminescence, 48 h; series mostly up to 57.5 µM
Outline: as §3

Es-2 = test: as above; details: Gynecologic cancer cell panel viability, ATPlite luminescence, 48 h; series mostly up to 57.5 µM
Outline: as §3

HeLa = test: as above; details: Gynecologic cancer cell panel viability, ATPlite luminescence, 48 h; series mostly up to 57.5 µM
Outline: as §3

C/C=C/C=C/C(CC(=O)O)Nc1ccc(C=O)cc1 (centres undefined)
inactive: outcome (CRL-7250) | outcome (HEK293) | outcome (HaCat [1]) | max response (KB-3-1) 5.57% | max response (NIH3T3) 3.97% | outcome (HACAT [2]) | Potency (HEK293T) | Potency (C33A) | Potency (CAOV3) | Potency (CASKI) | Potency (Es-2) | Potency (HeLa)

O=C1[C@H](O[C@@H]2O[C@H](CO)[C@@H](O)[C@H](O)[C@H]2O)Oc2ccccc2N1O
inactive: max response (CRL-7250) 1.51% | outcome (HEK293) | outcome (HaCat [1]) | max response (KB-3-1) 3.12% | max response (NIH3T3) 0.0797% | outcome (HACAT [2]) | Potency (HEK293T) | Potency (C33A) | Potency (CAOV3) | Potency (CASKI) | Potency (Es-2) | Potency (HeLa)

C=CC1(C)C=C2C(=O)CC3C(C)(C)CCCC3(C(=O)O)C2(O)CC1 (centres undefined)
inactive: outcome (CRL-7250) | outcome (HEK293) | outcome (HaCat [1]) | outcome (KB-3-1) | max response (NIH3T3) -3.47% | outcome (HACAT [2]) | Potency (HEK293T) | Potency (C33A) | Potency (CAOV3) | Potency (CASKI) | Potency (Es-2) | Potency (HeLa)

CC(=O)C1CCC2(C)C3=C(CCC12C)C1(C)CCC(=O)C(C)(C)C1CC3 (centres undefined)
inactive: max response (CRL-7250) -8.18% | outcome (HEK293) | outcome (HaCat [1]) | outcome (KB-3-1) | max response (NIH3T3) -0.504% | outcome (HACAT [2]) | Potency (HEK293T) | Potency (C33A) | Potency (CAOV3) | Potency (CASKI) | Potency (Es-2) | Potency (HeLa)

O=C(c1ccccn1)c1cnn2c(-c3ccncc3)ccnc12
inactive: max response (CRL-7250) 3% | outcome (HEK293) | outcome (HaCat [1]) | max response (KB-3-1) -2.39% | max response (NIH3T3) 1.02% | outcome (HACAT [2]) | Potency (HEK293T) | Potency (C33A) | Potency (CAOV3) | Potency (CASKI) | Potency (Es-2) | Potency (HeLa)

NC(=O)c1cccc(-c2cc(O)cc(OC(=O)NC3CCCCC3)c2)c1
inactive: outcome (CRL-7250) | outcome (HEK293) | outcome (HaCat [1]) | outcome (KB-3-1) | max response (NIH3T3) -15.7% | outcome (HACAT [2]) inactive [at 17.4 µM] | Potency (HEK293T) | Potency (C33A) | Potency (CAOV3) | Potency (CASKI) | Potency (Es-2) | Potency (HeLa)

COc1ccc(/C=C/C(=O)O[C@@H]2[C@@H](OC(C)=O)[C@@H](OC(C)=O)[C@H](O[C@H]3[C@@H]4C=CO[C@@H](O[C@@H]5O[C@H](CO)[C@@H](O)[C@H](O)[C@H]5O)[C@@H]4[C@@]4(CO)O[C@@H]34)O[C@H]2C)cc1O
inactive: max response (CRL-7250) 3.11% | outcome (HEK293) | outcome (HaCat [1]) | max response (KB-3-1) 9.42% | max response (NIH3T3) 3.23% | outcome (HACAT [2]) inactive [at 17.4 µM] | Potency (HEK293T) | Potency (C33A) | Potency (CAOV3) | Potency (CASKI) | Potency (Es-2) | Potency (HeLa)

CCOc1nc2cccc(C(=O)O)c2n1Cc1ccc(-c2ccccc2-c2noc(=O)[nH]2)cc1
inactive: max response (CRL-7250) 4.39% | outcome (HEK293) | outcome (HaCat [1]) | outcome (KB-3-1) | max response (NIH3T3) -8.35% | outcome (HACAT [2]) | Potency (HEK293T) | Potency (C33A) | Potency (CAOV3) | Potency (CASKI) | Potency (Es-2) | Potency (HeLa)

CC1(C)C[C@H]2C3=CCC4[C@@]5(C)CC[C@H](O[C@H]6O[C@H](C(=O)O)[C@@H](O)[C@H](O)[C@H]6O[C@H]6O[C@H](CO)[C@@H](O)[C@H](O)[C@H]6O[C@@H]6O[C@H](CO)[C@@H](O)[C@H](O)[C@H]6O)[C@](C)(CO)C5CC[C@@]4(C)[C@]3(C)CC[C@@]2(C)[C@H](O[C@@H]2OC[C@H](O)[C@H](OC3O[C@H](CO)[C@@H](O)[C@H](O)[C@H]3O)[C@H]2O)[C@@H]1O (some centres undefined)
inactive: max response (CRL-7250) 3.94% | outcome (HEK293) | outcome (HaCat [1]) | max response (KB-3-1) 9.85% | max response (NIH3T3) 4.34% | outcome (HACAT [2]) inactive [at 9.27 µM] | outcome (HEK293T) inactive [at 9.27 µM] | activity change, negative = cytotoxicity (C33A) 3.46% [at 6.55 µM] | activity change, negative = cytotoxicity (CAOV3) 18.6% [at 6.55 µM] | activity change, negative = cytotoxicity (CASKI) -2.3% [at 6.55 µM] | activity change, negative = cytotoxicity (Es-2) 0.0485% [at 6.55 µM] | activity change, negative = cytotoxicity (HeLa) 2.32% [at 6.55 µM]

CC(C)CC1NC(=O)C(C(C)c2ccccc2)NC(=O)C(C(C)C)NC(=O)C(C)NC(=O)CCCNC(=O)C(Cc2c[nH]c3ccccc23)NC(=O)C(C)NC1=O (stereo not drawn) (cyclo([GABA]AV[ξPhe(βξ-Me)]LAW); configuration not given here)
inactive: max response (CRL-7250) -5.31% | outcome (HEK293) | outcome (HaCat [1]) | outcome (KB-3-1) | max response (NIH3T3) 3.96% | outcome (HACAT [2]) inactive [at 17.4 µM] | Potency (HEK293T) | Potency (C33A) | Potency (CAOV3) | Potency (CASKI) | Potency (Es-2) | Potency (HeLa)

C=C[C@H]1[C@H](O[C@@H]2O[C@H](CO[C@@H]3OC[C@](O)(CO)[C@H]3O)[C@@H](O)[C@H](O)[C@H]2O)OC=C2C(=O)OCC[C@H]21
inactive: outcome (CRL-7250) | outcome (HEK293) | outcome (HaCat [1]) | outcome (KB-3-1) | outcome (NIH3T3) | outcome (HACAT [2]) inactive [at 17.4 µM] | Potency (HEK293T) | Potency (C33A) | Potency (CAOV3) | Potency (CASKI) | Potency (Es-2) | Potency (HeLa)

COc1ccccc1[C@@H]1C2=C(CC(C)(C)CC2=O)Nc2n[nH]c(C(F)(F)F)c21
inactive: max response (CRL-7250) 3.92% | outcome (HEK293) | outcome (HaCat [1]) | outcome (KB-3-1) | outcome (NIH3T3) | outcome (HACAT [2]) | Potency (HEK293T) | Potency (C33A) | Potency (CAOV3) | Potency (CASKI) | Potency (Es-2) | Potency (HeLa)
